Reference: PubChem BioAssay AID651957 (The Scripps Research Institute Molecular Screening Center, 2012)
Among all 370,000 compounds or so, about 620 (0.17%) were called active. Only a selection was taken, and actives are over-represented in it overall. Unmarked numbers belong to inactive results.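 How the source made its calls: active means inhibition above the mean inhibition of all tested compounds plus 3 SD, set per campaign (cut at about 52% in these data); inactive means the rest.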

Biological target: Nuclear receptor coactivator 2 (Homo sapiens) (UniProt Q15596)
Test: inhibition of GAL4-SRC2 driven luciferase reporter, primary screen, SRC2 inhibitor project, cell-based, luminescence (AID 651957);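 further: 0% = DMSO treated cells and 100% = cells given Gossypol at 36 µM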
Details: HEK293 GAL4-SRC2 luciferase reporter, at 9 µM, active compounds read high

Chain of Nuclear receptor coactivator 2 (Homo sapiens) (Q15596 whole entry, looked up, the tested form may be a part): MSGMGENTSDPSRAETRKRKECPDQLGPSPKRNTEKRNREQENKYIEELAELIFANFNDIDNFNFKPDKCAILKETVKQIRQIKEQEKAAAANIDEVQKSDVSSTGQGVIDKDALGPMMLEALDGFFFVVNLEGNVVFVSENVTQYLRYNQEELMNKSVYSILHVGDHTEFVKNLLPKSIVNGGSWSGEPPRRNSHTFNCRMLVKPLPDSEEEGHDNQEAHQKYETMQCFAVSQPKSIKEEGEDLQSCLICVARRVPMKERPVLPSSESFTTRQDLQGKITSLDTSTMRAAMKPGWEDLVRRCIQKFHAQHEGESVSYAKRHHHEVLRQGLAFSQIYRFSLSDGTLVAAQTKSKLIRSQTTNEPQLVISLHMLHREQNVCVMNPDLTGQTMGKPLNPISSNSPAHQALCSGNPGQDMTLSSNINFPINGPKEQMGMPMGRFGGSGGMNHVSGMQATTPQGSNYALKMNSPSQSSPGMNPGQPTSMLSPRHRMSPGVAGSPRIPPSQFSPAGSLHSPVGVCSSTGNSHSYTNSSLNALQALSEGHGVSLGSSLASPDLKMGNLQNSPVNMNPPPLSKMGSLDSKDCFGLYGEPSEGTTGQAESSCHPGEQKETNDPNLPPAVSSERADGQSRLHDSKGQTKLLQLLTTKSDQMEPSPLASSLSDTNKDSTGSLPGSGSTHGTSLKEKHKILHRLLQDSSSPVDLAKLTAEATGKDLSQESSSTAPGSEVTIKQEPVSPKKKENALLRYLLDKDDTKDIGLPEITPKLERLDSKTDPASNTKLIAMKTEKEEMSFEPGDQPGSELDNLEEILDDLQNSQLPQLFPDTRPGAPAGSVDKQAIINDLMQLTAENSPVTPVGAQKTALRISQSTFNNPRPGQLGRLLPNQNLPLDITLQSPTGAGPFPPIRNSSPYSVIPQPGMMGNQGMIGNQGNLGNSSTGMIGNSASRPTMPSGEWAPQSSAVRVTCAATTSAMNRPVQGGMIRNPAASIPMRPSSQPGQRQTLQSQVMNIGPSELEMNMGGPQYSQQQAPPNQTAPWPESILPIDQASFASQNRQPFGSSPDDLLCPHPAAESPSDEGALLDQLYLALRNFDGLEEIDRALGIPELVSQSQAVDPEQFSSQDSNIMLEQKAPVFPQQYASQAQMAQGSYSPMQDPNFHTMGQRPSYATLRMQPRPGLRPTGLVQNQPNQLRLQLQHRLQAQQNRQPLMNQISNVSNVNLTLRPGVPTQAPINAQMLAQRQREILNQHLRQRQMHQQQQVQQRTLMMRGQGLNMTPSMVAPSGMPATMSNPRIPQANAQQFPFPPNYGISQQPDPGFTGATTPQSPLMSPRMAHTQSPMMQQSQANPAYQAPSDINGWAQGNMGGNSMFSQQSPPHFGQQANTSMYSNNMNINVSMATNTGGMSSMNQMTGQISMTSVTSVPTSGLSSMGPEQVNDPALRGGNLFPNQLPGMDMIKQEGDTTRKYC

Row | SMILES | inhibition
1 | CC(=O)NCc1ccc(S(=O)(=O)NC2CCN(Cc3ccccc3)CC2)cc1 | 6.61%
2 | O=C1N=C2SCCN2/C1=C\c1c(Cl)cccc1Cl | 4.12%
3 | O=C(c1ccco1)N(Cc1nc2ccccc2c(=O)[nH]1)C1CCCC1 | 2.27%
4 | CC(C)CC1NC(=O)c2cc(Cl)ccc2-n2c1nc1ccccc1c2=O (stereo not drawn) | 5.29%
5 | Clc1ccc(C(Cn2ccnc2)OCc2ccsc2Cl)c(Cl)c1 (stereo not drawn) | 7.22%
6 | CC(C)(C)C(c1nc2ccccc2[nH]1)n1c(Cc2csc3ccccc23)nc2ccccc21 (stereo not drawn) | -15%
7 | O=C1NC(c2ccccc2)Oc2ccccc21 (stereo not drawn) | -0.1%
8 | CC(CCN1CCC(C(O)(c2ccccc2)c2ccccc2)CC1)Oc1ccc(Cl)cc1 (stereo not drawn) | -21.2%
9 | COc1cc(C(=O)Nc2cc(C(F)(F)F)ccc2N2CCOCC2)ccc1O | -7.29%
10 | Nn1c(SCC(=O)Nc2ccc(S(N)(=O)=O)cc2)nnc1-c1n[nH]c2c1CCC2 | 10.6%
11 | CCOC(=O)c1ccccc1NS(=O)(=O)c1c(C)nc2sccn2c1=O | -4.6%
12 | O=C(NCc1ccc2c(c1)OCO2)c1cc2c(s1)CS(=O)(=O)C2 | 13.1%
13 | Cn1c(Nc2ccccc2)cc(=O)n(C)c1=O | -0.54%
14 | OCCN1CCN(C(=S)c2ccc(-c3ccccc3)cc2)CC1 | 71.1% (active)
15 | O=C(Nc1nc2ccc(Cl)cc2s1)c1cc(-c2ccc(Cl)cc2)nc2ccccc12 | -2.88%
16 | CCOC(=O)[C@]12CCCC=C1N(Cc1ccc(OC)cc1)C(=O)[C@@H]2CC(=O)NCc1cccs1 | 7.23%
17 | CCCCn1c(N)c(N(Cc2ccccc2OC)C(=O)COc2cc(C)ccc2Cl)c(=O)[nH]c1=O | -2.7%
18 | Cc1ccc(NC(=O)CCOc2ccccc2)cc1S(=O)(=O)Nc1ccccc1Cl | 9.26%
19 | CCOC(=O)C1CCCN(C(=O)c2cccc3ccccc23)CC1 (stereo not drawn) | 7.84%
20 | COc1ccc(-n2c(SCC(=O)Nc3ccc(C)c(Cl)c3)nc3ccccc3c2=O)cc1 | -1.63%
21 | CCC(C)(C)c1ccc(Oc2ccc(NC(=O)COC(=O)C3=COCCO3)cc2)cc1 | 56.6% (active)
22 | CCCC(=O)N1CCC1(C)C(=O)NCc1ccc(SC)cc1 (stereo not drawn) | -38.9%
23 | COc1cc(/C=C/C(=O)OCC(=O)Nc2cccc(Oc3ccccc3)c2)ccc1O | 11.1%
